Most compounds without a hit are left out; they make up all but 3.1% or so of the library.
VDR inh: inhibitors of human vitamin D receptor | AID 504847 | VDR-SRC2-3 peptide fluorescence polarization, 2 h | actives 0.93% (n = 400,000) | Potency, µM, hits mostly inhibitors
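Reagent solutions, kept cold and dark, are dispensed first; compounds are then pinned in at 23 nl, plates briefly spun, and incubated 2 h at ambient temperature. Inhibition of VDR–SRC2-3 peptide binding is read by fluorescence polarization.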
PLK1 PBD inh: inhibitors of human PLK1 polo-box domain binding; actives 2.8% (n = 360,000); P53350; Plk1 PBD binding of FITC phosphopeptide, fluorescence polarization; Potency, µM, usual class: inhibitors; also: series mostly up to about 57 µM; nearly all actives have a fitted effect of over 65% in size
uPA surface inh: cell surface uPA generation inhibition; actives 0.31% (n = 330,000); Potency, µM (titrated, usually from 38.3 µM), most hits filed as inhibitors; cell surface uPA generation assay, qHTS; AID 540303; active = well fitted inhibition curve with a large enough effect; inconclusive = small, poorly fitted or top-dose-only effect; inactive = no such curve, though single readings can be large or run the other way; tested in mouse RAW 264.7 cells; also: nearly all actives have a fitted effect of over 55% in size
PTAP TSG101 blk: blocks PTAP/TSG101 interaction to inhibit HIV-1 budding | Potency, µM (titrated, usually from 115 µM), usual class: inhibitors | AID 493005 | Q99816 | 340,000 tested, under 10 active | Fluorescence polarization, FITC-PTAP peptide / Tsg101 binding; active = well fitted inhibition curve with a large enough effect in the main read-out, with a control signal flat, not every such curve was filed as active; inconclusive = small, poorly fitted or top-dose-only effect, or effect the other way, or a change in a side signal; inactive = no such curve, though single readings can be large or run the other way
Target sequence (Q99816 whole entry, looked up): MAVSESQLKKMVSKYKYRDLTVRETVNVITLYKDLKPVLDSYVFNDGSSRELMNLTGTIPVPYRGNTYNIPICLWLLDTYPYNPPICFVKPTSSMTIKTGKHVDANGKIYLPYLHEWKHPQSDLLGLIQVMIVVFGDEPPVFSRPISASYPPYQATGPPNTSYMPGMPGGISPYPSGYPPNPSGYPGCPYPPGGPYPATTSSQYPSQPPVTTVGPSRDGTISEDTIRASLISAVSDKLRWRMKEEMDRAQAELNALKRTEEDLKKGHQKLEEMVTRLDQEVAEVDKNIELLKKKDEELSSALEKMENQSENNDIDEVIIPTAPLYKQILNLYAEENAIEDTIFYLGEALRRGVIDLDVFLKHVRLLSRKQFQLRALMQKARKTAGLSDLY
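FP read-out: FITC-PTAP peptide, 50 nM final, binding Tsg101 binding domain, 10 uM final; 20 min, r.t.; 10 mM HEPES pH 7.5, 0.15 M NaCl, 0.01% Tween 20, 3 mM EDTA, 0.1 mM TCEP.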
TSHR antag: human thyrotropin receptor antagonism; AID 504810; actives 0.2% (n = 330,000); P16473; TSHR-expressing cells, TSH-stimulated cAMP HTRF, 2 h; stronger effect = lower value; activity change, negative = inhibition, % at 11.5 µM;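 active = activity change below a set negative limit, meaning inhibition stronger than a set level, cut at about -70% in these data; inconclusive = activity change between two set negative limits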
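Cell-based HTRF cAMP assay; TSHR cells + compound, TSH EC80 (4nM final), 2 h, 37 deg C. Lysis with anti-cAMP cryptate and cAMP-d2, 30 min RT, read 665/620 nm.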
Large screens that a line does not name were inactive; ! = not active in a repeat. Unless noted, calls follow the shape of the dose curve; as a rule, active = well fitted curve in the direction sought with a large enough effect; inconclusive = small, poorly fitted or top-dose-only effect, or another doubt; inactive = no such curve, though single readings can be large; an effect the other way counts as inactive or inconclusive.

Nc1ccc(-n2nnnc2CN2CCOCC2)cc1	none
CC(=O)n1cc(C(C[N+](=O)[O-])SCCN)c2ccccc21 (centres undefined)	VDR inh 22µM, PLK1 PBD inh 5.3µM
CCc1ccc(NC(=O)c2ccc3c(=O)n4c(nc3c2)CCCCC4)cc1	none
O=C(Oc1ccc(Br)cc1C(=S)N1CCOCC1)c1ccc([N+](=O)[O-])cc1[N+](=O)[O-]	VDR inh inconclusive, PLK1 PBD inh 5.97µM (no result: uPA surface inh)
CC(=O)OCOC(=O)CNc1ccccc1OCCOc1ccccc1NCC(=O)OCOC(C)=O	none (no result: PLK1 PBD inh, uPA surface inh, PTAP TSG101 blk, TSHR antag)
COc1ccc(/C=C/C(=O)c2ccc(OC)cc2OC)cc1	VDR inh inconclusive, uPA surface inh inconclusive
Cn1c(/C=C/c2ccc(Cl)cc2)c([N+](=O)[O-])c(=O)n(C)c1=O	uPA surface inh 5.6µM
O=S(=O)(Nc1nnc(C2CCCCC2)s1)c1ccc(F)cc1	none (no result: TSHR antag)
COc1cc(-c2[nH]nc3c2C(c2ccco2)C(C#N)=C(N)O3)cc(OC)c1OC (centres undefined)	PLK1 PBD inh 30µM
Cc1c(C(=O)NCc2ccccc2C(F)(F)F)sc(=O)n1Cc1ccc2c(c1)OCO2	none (no result: VDR inh, uPA surface inh, PTAP TSG101 blk, TSHR antag)
CCCCN(CC)C(=O)c1cc2c(=O)n3cccc(C)c3nc2s1	PLK1 PBD inh 16.8µM
O=c1nc2s/c(=C\c3ccco3)c(=O)n2nc1Cc1ccc(F)cc1	VDR inh inconclusive
C=C1C2CC[C@]3(CCC4[C@@]5(C)CCC[C@@]4(CN(CCO)C5)[C@@H]3C2)[C@@H]1O (some centres undefined)	none (no result: PLK1 PBD inh, uPA surface inh, PTAP TSG101 blk, TSHR antag)
CN(Cc1ccccc1)C(=O)c1ccc2c(c1)N(Cc1ccccc1Cl)C(=O)c1ccccc1S2	none (no result: PLK1 PBD inh, uPA surface inh, PTAP TSG101 blk, TSHR antag)
CC(=O)Nc1ccc(S(=O)(=O)Nc2nnc(Cc3ccc(Cl)cc3)s2)cc1	PLK1 PBD inh 26.7µM
O=C1CSC2(C(=O)N(Cc3c(F)cccc3Cl)c3ccccc32)N1c1ccc(F)c(F)c1 (centres undefined)	none (no result: PLK1 PBD inh, uPA surface inh, PTAP TSG101 blk, TSHR antag)
Cc1ccc(-n2ncc3c(NCc4ccccc4)ncnc32)cc1C	none (no result: PLK1 PBD inh, uPA surface inh, PTAP TSG101 blk, TSHR antag)
COc1ccc(/C=C(/C#N)C(=O)Nc2ccccc2C)cc1C(=O)O	none
COc1ccc(NC(=O)CSc2nc3nc(-c4cccs4)cc(C(F)(F)F)c3c(=O)[nH]2)c(OC)c1	PLK1 PBD inh 27µM
Cc1nc(N(C)C)c2sc(=S)n(C)c2n1	none
CCOc1ccc(/C=N/NC(=O)c2[nH]c3ccc(C)cc3c2C)cc1	none
COC(=O)c1ccc([C@H]2CC(=O)O2)cc1	uPA surface inh 4.47µM
COC(=O)c1cc2occc2n1Cc1nc(-c2ccc(Cl)cc2)oc1C	VDR inh inconclusive, PLK1 PBD inh 30µM
CCOC(=O)c1c(NC(=O)c2ccccc2Cl)sc2c1CCCC2	none (no result: PLK1 PBD inh, uPA surface inh, PTAP TSG101 blk, TSHR antag)
C[C@H](CCC(=O)NCC(=O)O)C1CC[C@H]2C3CC[C@@H]4C[C@H](O)CC[C@]4(C)C3C[C@H](O)[C@]12C (some centres undefined)	none (no result: PLK1 PBD inh, uPA surface inh, PTAP TSG101 blk, TSHR antag)
COc1ccccc1NC(=O)c1c(C)oc2c1CCCC2	none
CC(C)CC(NC(=O)CC12CC3CC(CC(C3)C1)C2)C(=O)NC1=NCCS1 (centres undefined)	VDR inh 70.8µM, PLK1 PBD inh 15µM
Cc1ccc2c(c1)[nH]c1c(=O)n(Cc3ccco3)cnc12	VDR inh inconclusive, PLK1 PBD inh 26.7µM
Cn1cc(C(C[N+](=O)[O-])c2ccccc2)c2ccccc21 (centres undefined)	uPA surface inh inconclusive
CCOc1ccc(N2CC(NC(=O)Cc3ccccc3)CC2=O)cc1 (centres undefined)	none (no result: PLK1 PBD inh, uPA surface inh, PTAP TSG101 blk, TSHR antag)
CCOc1ccc(CNS(=O)(=O)c2cc3c(cc2C)NC(=O)CO3)cc1	none (no result: PLK1 PBD inh, uPA surface inh, PTAP TSG101 blk, TSHR antag)
COc1ccc(NC2CCCN(C(=O)CSc3ccccn3)C2)cc1OC (centres undefined)	PLK1 PBD inh 24µM
CC(C)n1nnnc1SCC(=O)c1ccc2c(c1)OCCO2	PLK1 PBD inh 30µM
C/C(CC(=O)Nc1ccc(N(C)C)cc1)=N\NC(=O)c1ccc([N+](=O)[O-])cc1Cl	VDR inh 79.4µM, PLK1 PBD inh 21.2µM
O=C(CCN1C(=O)/C(=C/c2ccc(Cl)cc2)SC1=S)Nc1ccc(C(=O)O)cc1	PLK1 PBD inh 30µM
O=C(Cn1nnc2ccccc2c1=O)N[C@H](C(=O)O)c1ccccc1	PLK1 PBD inh 30µM
COc1ccc(CCN2C(=O)CC(Nc3ccc(N4CCOCC4)cc3)C2=O)cc1OC (centres undefined)	none (no result: TSHR antag)
CC(O)(C#CCN1CCCCCC1)c1ccccc1 (centres undefined)	PLK1 PBD inh 30µM
C=C(CN(C)C)C(=O)c1ccc(OC2OC(COC(C)=O)C(OC(C)=O)C(OC(C)=O)C2OC(C)=O)cc1 (centres undefined)	VDR inh 40µM, PLK1 PBD inh 15µM (no result: TSHR antag)
N#Cc1ccccc1-c1csc(N2CCC(C(N)=O)CC2)n1	none (no result: VDR inh, PLK1 PBD inh, uPA surface inh, PTAP TSG101 blk)

Screening data deposited in PubChem BioAssay by National Center for Advancing Translational Sciences (NCATS).
